Measurements from the supplement of paper PMC10077471.
Over roughly 1,900 compounds, “excess over highest single agent (ExcessHSA) synergy score, 6x6 matrix” has its median near -83; the lowest 2% begin near -370. This is one part of a sample in which the lowest values are shown more often than they occur.

Tested on: NCI-H446
Assay: excess over highest single agent (ExcessHSA) synergy score, 6x6 matrix; higher = less synergy (more negative = stronger synergy)
Details: 72 h; CellTiter-Glo viability

Row | SMILES | excess over highest single agent
1 | O=C(O)C(O)Cc1ccc(O)c(O)c1 (configuration not stated) + Cc1sc2c(c1C)C(c1ccc(Cl)cc1)=N[C@@H](CC(=O)OC(C)(C)C)c1nnc(C)n1-2 [NCGC00250412-19] | -9.7
2 | C[C@H](Cc1ccc(O)c(O)c1)[C@@H](C)Cc1ccc(O)c(O)c1 + Cc1sc2c(c1C)C(c1ccc(Cl)cc1)=N[C@@H](CC(=O)OC(C)(C)C)c1nnc(C)n1-2 [NCGC00250412-19] | -373
3 | CN(CC(=O)N(Cc1ccc(C2CCCCC2)cc1)c1ccc(C(=O)O)c(O)c1)S(=O)(=O)c1c(F)c(F)c(F)c(F)c1F + Cc1sc2c(c1C)C(c1ccc(Cl)cc1)=N[C@@H](CC(=O)OC(C)(C)C)c1nnc(C)n1-2 [NCGC00250412-19] | -91.4
4 | CO[C@H]1[C@H](O)[C@@H](O)[C@H](n2c3c(Cl)cccc3c3c4c(c5c6cccc(Cl)c6[nH]c5c32)C(=O)NC4=O)O[C@@H]1CO + Cc1sc2c(c1C)C(c1ccc(Cl)cc1)=N[C@@H](CC(=O)OC(C)(C)C)c1nnc(C)n1-2 [NCGC00250412-19] | -234
5 | CC(C)(O)c1cc2nc(-c3cnc(N)nc3)nc(N3CCOCC3)c2s1 + Cc1sc2c(c1C)C(c1ccc(Cl)cc1)=N[C@@H](CC(=O)OC(C)(C)C)c1nnc(C)n1-2 [NCGC00250412-19] | -253
6 | C[C@@H](N)c1ccc(C(=O)Nc2ccnc3[nH]ccc23)cc1 + Cc1sc2c(c1C)C(c1ccc(Cl)cc1)=N[C@@H](CC(=O)OC(C)(C)C)c1nnc(C)n1-2 [NCGC00250412-19] | 125
7 | O=C(O)[C@H]1O[C@@H](Oc2cc3oc(-c4ccccc4)cc(=O)c3c(O)c2O)[C@H](O)[C@@H](O)[C@@H]1O + Cc1sc2c(c1C)C(c1ccc(Cl)cc1)=N[C@@H](CC(=O)OC(C)(C)C)c1nnc(C)n1-2 [NCGC00250412-19] | -92.6
8 | N[C@@H](Cc1ccc(O)c(O)c1)C(=O)O + Cc1sc2c(c1C)C(c1ccc(Cl)cc1)=N[C@@H](CC(=O)OC(C)(C)C)c1nnc(C)n1-2 [NCGC00250412-19] | 57.6
9 | CN[C@H]1CCc2cc(OC)c(OC)c(OC)c2-c2ccc(OC)c(=O)cc21 + Cc1sc2c(c1C)C(c1ccc(Cl)cc1)=N[C@@H](CC(=O)OC(C)(C)C)c1nnc(C)n1-2 [NCGC00250412-19] | -167
10 | CC(C)c1cc(C(=O)N2Cc3ccc(CN4CCN(C)CC4)cc3C2)c(O)cc1O + Cc1sc2c(c1C)C(c1ccc(Cl)cc1)=N[C@@H](CC(=O)OC(C)(C)C)c1nnc(C)n1-2 [NCGC00250412-19] | -247
11 | Cc1cnc(Nc2cccc(CN3CCOCC3)c2)nc1Nc1cccc(S(=O)(=O)NC(C)(C)C)c1 + Cc1sc2c(c1C)C(c1ccc(Cl)cc1)=N[C@@H](CC(=O)OC(C)(C)C)c1nnc(C)n1-2 [NCGC00250412-19] | 108
12 | Clc1cccc(-n2nnnc2NCc2ccccc2Oc2ccccn2)c1Cl + Cc1sc2c(c1C)C(c1ccc(Cl)cc1)=N[C@@H](CC(=O)OC(C)(C)C)c1nnc(C)n1-2 [NCGC00250412-19] | -103
13 | CN1CCN(Cc2ccc(NC(=O)Nc3ccc(Oc4cc(NC(=O)C5CC5)ncn4)cc3)cc2C(F)(F)F)CC1 + Cc1sc2c(c1C)C(c1ccc(Cl)cc1)=N[C@@H](CC(=O)OC(C)(C)C)c1nnc(C)n1-2 [NCGC00250412-19] | -34.2
14 | COc1cc(OC)c(NC(=O)Nc2cc(C)on2)cc1Cl + Cc1sc2c(c1C)C(c1ccc(Cl)cc1)=N[C@@H](CC(=O)OC(C)(C)C)c1nnc(C)n1-2 [NCGC00250412-19] | -142
15 | COCC1OC(=O)c2coc3c2C1(C)C1=C(C3=O)C2CCC(O)C2(C)CC1OC(C)=O (configuration not stated) + Cc1sc2c(c1C)C(c1ccc(Cl)cc1)=N[C@@H](CC(=O)OC(C)(C)C)c1nnc(C)n1-2 [NCGC00250412-19] | -423
16 | CCC(=O)N[C@H]1CC[C@H](C(=O)N(C)c2ccc(-c3nc4ccccc4o3)cc2)C1 + Cc1sc2c(c1C)C(c1ccc(Cl)cc1)=N[C@@H](CC(=O)OC(C)(C)C)c1nnc(C)n1-2 [NCGC00250412-19] | -57
17 | COC[C@H]1OC(=O)c2coc3c2[C@@]1(C)C1=C(C3=O)[C@@H]2CCC(=O)[C@@]2(C)C[C@H]1OC(C)=O + Cc1sc2c(c1C)C(c1ccc(Cl)cc1)=N[C@@H](CC(=O)OC(C)(C)C)c1nnc(C)n1-2 [NCGC00250412-19] | -484
18 | Cc1c(CN2CCN(C(=O)[C@H](C)O)CC2)sc2c(N3CCOCC3)nc(-c3cnc(N)nc3)nc12 + Cc1sc2c(c1C)C(c1ccc(Cl)cc1)=N[C@@H](CC(=O)OC(C)(C)C)c1nnc(C)n1-2 [NCGC00250412-19] | -434
19 | Cc1c(CN2CCN(S(C)(=O)=O)CC2)sc2c(N3CCOCC3)nc(-c3cnc(N)nc3)nc12 + Cc1sc2c(c1C)C(c1ccc(Cl)cc1)=N[C@@H](CC(=O)OC(C)(C)C)c1nnc(C)n1-2 [NCGC00250412-19] | -334

Row | SMILES | excess over highest single agent
20 | CC(=O)Nc1sc2c(c1-c1nc3ccccc3s1)CNC2 + Cc1sc2c(c1C)C(c1ccc(Cl)cc1)=N[C@@H](CC(=O)OC(C)(C)C)c1nnc(C)n1-2 [NCGC00250412-19] | 354
21 | O=C(N[C@@H](COc1ccc2[nH]c(=O)[nH]c2c1)c1ccccc1)c1cccn(Cc2ccc(F)c(F)c2)c1=O + Cc1sc2c(c1C)C(c1ccc(Cl)cc1)=N[C@@H](CC(=O)OC(C)(C)C)c1nnc(C)n1-2 [NCGC00250412-19] | -158
22 | O=C(Nc1cccc(Nc2ncc(Br)c(NCCc3cnc[nH]3)n2)c1)N1CCCC1 + Cc1sc2c(c1C)C(c1ccc(Cl)cc1)=N[C@@H](CC(=O)OC(C)(C)C)c1nnc(C)n1-2 [NCGC00250412-19] | -166
23 | CNC(=O)c1c(-c2ccc(F)cc2)oc2cc(N(CCO)S(C)(=O)=O)c(C3CC3)cc12 + Cc1sc2c(c1C)C(c1ccc(Cl)cc1)=N[C@@H](CC(=O)OC(C)(C)C)c1nnc(C)n1-2 [NCGC00250412-19] | -113
24 | COC1=C(OC)C(=O)C(C/C=C(\C)CC/C=C(\C)CC/C=C(\C)CC/C=C(\C)CC/C=C(\C)CC/C=C(\C)CC/C=C(\C)CC/C=C(\C)CC/C=C(\C)CCC=C(C)C)=C(C)C1=O + Cc1sc2c(c1C)C(c1ccc(Cl)cc1)=N[C@@H](CC(=O)OC(C)(C)C)c1nnc(C)n1-2 [NCGC00250412-19] | -97.2
25 | Cc1nc(Nc2n[nH]c3c2CN(C(=O)N[C@H](CN(C)C)c2ccccc2)C3(C)C)c2sccc2n1 + Cc1sc2c(c1C)C(c1ccc(Cl)cc1)=N[C@@H](CC(=O)OC(C)(C)C)c1nnc(C)n1-2 [NCGC00250412-19] | -503
26 | NC(=O)Nc1cc(-c2ccc(CN3CCOCC3)cc2)sc1C(N)=O + Cc1sc2c(c1C)C(c1ccc(Cl)cc1)=N[C@@H](CC(=O)OC(C)(C)C)c1nnc(C)n1-2 [NCGC00250412-19] | -229
27 | C/C=C(/C)C(=O)O[C@H]1C(C)=C[C@]23C(=O)[C@@H](C=C(CO)[C@@H](O)[C@]12O)[C@H]1[C@@H](C[C@H]3C)C1(C)C + Cc1sc2c(c1C)C(c1ccc(Cl)cc1)=N[C@@H](CC(=O)OC(C)(C)C)c1nnc(C)n1-2 [NCGC00250412-19] | 104
28 | Cn1cc(C2=C(c3c4n(c5ccccc35)CCC(CN)C4)C(=O)NC2=O)c2ccccc21 (configuration not stated) + Cc1sc2c(c1C)C(c1ccc(Cl)cc1)=N[C@@H](CC(=O)OC(C)(C)C)c1nnc(C)n1-2 [NCGC00250412-19] | -42.8
29 | N#CN=C(NCCCCCCOc1ccc(Cl)cc1)Nc1ccncc1 + Cc1sc2c(c1C)C(c1ccc(Cl)cc1)=N[C@@H](CC(=O)OC(C)(C)C)c1nnc(C)n1-2 [NCGC00250412-19] | -32.9
30 | CCNC(=O)c1noc(-c2cc(C(C)C)c(O)cc2O)c1-c1ccc(CN2CCOCC2)cc1 + Cc1sc2c(c1C)C(c1ccc(Cl)cc1)=N[C@@H](CC(=O)OC(C)(C)C)c1nnc(C)n1-2 [NCGC00250412-19] | -382
31 | CC(C)(C)OC(=O)Nc1ccc(-c2cc(C(=O)NCCCCCCC(=O)NO)no2)cc1 + Cc1sc2c(c1C)C(c1ccc(Cl)cc1)=N[C@@H](CC(=O)OC(C)(C)C)c1nnc(C)n1-2 [NCGC00250412-19] | -161
32 | Oc1ccc(-c2ccc(-c3cc(Nc4cccc(CNC5CC5)c4)n[nH]3)cc2)c(O)c1 + Cc1sc2c(c1C)C(c1ccc(Cl)cc1)=N[C@@H](CC(=O)OC(C)(C)C)c1nnc(C)n1-2 [NCGC00250412-19] | 79.8
33 | Cc1ccc(-c2ncn(-c3ccc(Nc4nccc(-c5cccc(N6CCOCC6)c5)n4)cc3)n2)cn1 + Cc1sc2c(c1C)C(c1ccc(Cl)cc1)=N[C@@H](CC(=O)OC(C)(C)C)c1nnc(C)n1-2 [NCGC00250412-19] | -78.7
34 | COc1cccc2nc(-c3cccs3)nc(NN3C(=O)C=C(C)C3=O)c12 + Cc1sc2c(c1C)C(c1ccc(Cl)cc1)=N[C@@H](CC(=O)OC(C)(C)C)c1nnc(C)n1-2 [NCGC00250412-19] | -408
35 | CC(=O)N(C)C1(c2ccccc2)CCN(CCC[C@]2(c3ccc(Cl)c(Cl)c3)CCCN(C(=O)c3ccccc3)C2)CC1 + Cc1sc2c(c1C)C(c1ccc(Cl)cc1)=N[C@@H](CC(=O)OC(C)(C)C)c1nnc(C)n1-2 [NCGC00250412-19] | -142
36 | COc1cc2ncnc(Nc3cc(Br)c(O)c(Br)c3)c2cc1OC + Cc1sc2c(c1C)C(c1ccc(Cl)cc1)=N[C@@H](CC(=O)OC(C)(C)C)c1nnc(C)n1-2 [NCGC00250412-19] | -207
37 | OC1CCC(Nc2ncc3nc(Nc4c(F)cc(F)cc4F)n([C@@H]4CCOC4)c3n2)CC1 (some centres not stated) + Cc1sc2c(c1C)C(c1ccc(Cl)cc1)=N[C@@H](CC(=O)OC(C)(C)C)c1nnc(C)n1-2 [NCGC00250412-19] | 17.3
